Results on twelve compounds are retold here after PubChem BioAssay (NCATS).

Experiment [1] can be described thus: Quantitative High-Throughput drug screen in 47 multiple myeloma cell lines against the NCATS MIPE library collection: Delta47_JCRB cell viability assay (AID 1918925; also: nearly all actives have a fitted effect of over 45% in size; also: potency is read from the fitted curve at half-maximal effect). The essentials:
(§1)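 CellTiter-Glo luminescence (ATP) after 48 h compound exposure, 37C/5% CO2; 500 cells/well; MIPE 4.0 approved/investigational drugs pinned in; DMSO = 100%, media only = 0% viability.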

Experiment [2] is described as follows: Quantitative High-Throughput drug screen in 47 multiple myeloma cell lines against the NCATS MIPE library collection: EJM_DSMZ cell viability assay (AID 1918926; also: nearly all actives have a fitted effect of over 30% in size; also: potency is read from the fitted curve at half-maximal effect). The procedure, abridged:
as §1

Experiment [3] is described as follows: Quantitative High-Throughput drug screen in 47 multiple myeloma cell lines against the NCATS MIPE library collection: ARP1_JJKsccF8 cell viability assay (AID 1918928; also: nearly all actives have a fitted effect of over 40% in size; also: potency is read from the fitted curve at half-maximal effect). The essentials:
(§2)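 Myeloma cells, 500 per well, were exposed to MIPE 4.0 drugs by pin transfer for 48 h at 37 °C, 5% CO2. Viability was read as ATP luminescence with CellTiter-Glo, normalised to DMSO-only (100%) and medium-only (0%) wells.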

The nature of experiment [4]: Quantitative High-Throughput drug screen in 47 multiple myeloma cell lines against the NCATS MIPE library collection: KMM1_JCRB cell viability assay (AID 1918960). Also: nearly all actives have a fitted effect of over 30% in size. Also: potency is read from the fitted curve at half-maximal effect. The essentials: as §2
The nature of experiment [5]: Quantitative High-Throughput drug screen in 47 multiple myeloma cell lines against the NCATS MIPE library collection: KHM11_PLB cell viability assay (AID 1918962). Also: nearly all actives have a fitted effect of over 35% in size. Also: potency is read from the fitted curve at half-maximal effect. The procedure, abridged:
(§3)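 Inhibition of cell viability is measured here. Each line was plated at 500 cells per well, treated with MIPE 4.0 drugs, kept 48 hours at 37C, then assayed for ATP content by CellTiter-Glo luminescence.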

Experiment [6] is described as follows: Quantitative High-Throughput drug screen in 47 multiple myeloma cell lines against the NCATS MIPE library collection: JIM3_ECACC cell viability assay (AID 1918963; also: nearly all actives have a fitted effect of over 35% in size; also: potency is read from the fitted curve at half-maximal effect). The procedure, abridged:
as §3

A short description of experiment [7]: Quantitative High-Throughput drug screen in 47 multiple myeloma cell lines against the NCATS MIPE library collection: INA6_PLB cell viability assay (AID 1918965; also: nearly all actives have a fitted effect of over 55% in size; also: potency is read from the fitted curve at half-maximal effect). The procedure, abridged:
(§4)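 qHTS of the MIPE 4.0 collection: 500 myeloma cells/well, 48 h drug exposure at 37C in 5% CO2, then CellTiter-Glo for 5 min at room temperature before luminescence reading.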

A short description of experiment [8]: Quantitative High-Throughput drug screen in 47 multiple myeloma cell lines against the NCATS MIPE library collection: JJN3_DSMZ cell viability assay (AID 1918966; also: nearly all actives have a fitted effect of over 50% in size; also: potency is read from the fitted curve at half-maximal effect). The essentials:
as §1

Experiment [9] in a line: Quantitative High-Throughput drug screen in 47 multiple myeloma cell lines against the NCATS MIPE library collection: H1112_PLB cell viability assay (AID 1918967; also: nearly all actives have a fitted effect of over 30% in size; also: potency is read from the fitted curve at half-maximal effect). The essentials: as §1
Experiment [10] in a line: Quantitative High-Throughput drug screen in 47 multiple myeloma cell lines against the NCATS MIPE library collection: Karpas25_ECACC cell viability assay (AID 1918968; also: potency is read from the fitted curve at half-maximal effect; nearly all actives have a fitted effect of over 35% in size). The essentials:
as §1

A short description of experiment [11]: Quantitative High-Throughput drug screen in 47 multiple myeloma cell lines against the NCATS MIPE library collection: KMS12BM_JCRB cell viability assay (AID 1918971). Also: nearly all actives have a fitted effect of over 35% in size. Also: potency is read from the fitted curve at half-maximal effect. The procedure, abridged:
as §3

Experiment [12] is described as follows: Quantitative High-Throughput drug screen in 47 multiple myeloma cell lines against the NCATS MIPE library collection: KMS20_JCRB cell viability assay (AID 1918973). Also: potency is read from the fitted curve at half-maximal effect; nearly all actives have a fitted effect of over 45% in size. The essentials: as §1
Experiment [13] is described as follows: Quantitative High-Throughput drug screen in 47 multiple myeloma cell lines against the NCATS MIPE library collection: Karpas620_DSMZ cell viability assay (AID 1918959). Also: nearly all actives have a fitted effect of over 30% in size. Also: potency is read from the fitted curve at half-maximal effect. The procedure, abridged:
as §3

Experiment [14] in a line: Quantitative High-Throughput drug screen in 47 multiple myeloma cell lines against the NCATS MIPE library collection: Karpas417_ECACC cell viability assay (AID 1918961). Also: potency is read from the fitted curve at half-maximal effect. Conditions: Karpas417 myeloma viability, CellTiter-Glo ATP luminescence, 48 h; viability (% of DMSO): at 45.8 µM (top of the series). The essentials:
as §4
A general note: In ATP-based viability assays light output follows the ATP content of the culture.

Experiment [15] can be described thus: Quantitative High-Throughput drug screen in 47 multiple myeloma cell lines against the NCATS MIPE library collection: KMS27_JCRB cell viability assay (AID 1918970). Also: nearly all actives have a fitted effect of over 30% in size. Also: potency is read from the fitted curve at half-maximal effect. The essentials:
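KMS27_JCRB myeloma cells, 500 per well, exposed 48 h at 37 C, 5% CO2 to MIPE 4.0 compounds. Viability from ATP by CellTiter-Glo luminescence, normalized to DMSO (100%) and medium-only (0%) wells.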

The nature of experiment [16]: Quantitative High-Throughput drug screen in 47 multiple myeloma cell lines against the NCATS MIPE library collection: KMS12PE_JCRB cell viability assay (AID 1918972). Also: nearly all actives have a fitted effect of over 30% in size. Also: potency is read from the fitted curve at half-maximal effect. The essentials:
as §4

Experiment [17] is described as follows: Quantitative High-Throughput drug screen in 47 multiple myeloma cell lines against the NCATS MIPE library collection: JIM1_ECACC cell viability assay (AID 1918964; also: potency is read from the fitted curve at half-maximal effect). The essentials: as §1
Experiment [18] is described as follows: Quantitative High-Throughput drug screen in 47 multiple myeloma cell lines against the NCATS MIPE library collection: ARD_JJKsccE7 cell viability assay (AID 1918929). The essentials: as §1

Records with an inconclusive call do not appear. Values without a mark were called inactive. Activity calls are given as the source filed them. Calls follow the shape of the dose curve; as a rule, active = well fitted curve in the direction sought with a large enough effect; inconclusive = small, poorly fitted or top-dose-only effect, or another doubt; inactive = no such curve, though single readings can be large; an effect the other way counts as inactive or inconclusive.

Take `C[C@@]12O[C@@H](C[C@]1(O)CO)n1c3ccccc3c3c4c(c5c6ccccc6n2c5c31)CNC4=O`: the Potency in experiment [1] was 0.418 µM (active); in experiment [2], 2.96 µM (active); in experiment [3], 0.662 µM (active); in experiment [4] it was 0.526 µM (active); in [5], 0.0662 µM (active); in experiment [6] it was 0.526 µM (active). The Potency in experiment [7] is 0.0743 µM (active); in experiment [8], 0.418 µM (active); in experiment [9], 1.48 µM (active); in experiment [10] it was 0.296 µM (active); in [11] it was 1.48 µM (active); in experiment [12], 0.148 µM (active).
`COc1cc(=C2C=c3ccccc3=N2)[nH]c1=Cc1[nH]c(C)cc1C`: the Potency was 1.87 µM (active) in experiment [1]; 6.62 µM (active) in experiment [2]; 1.05 µM (active) in experiment [3]; 7.43 µM (active) in [13]; 16.6 µM (active) in experiment [14]; 0.418 µM (active) in experiment [5]. Further, the Potency is 2.35 µM (active) in [6]; 1.18 µM (active) in experiment [7]; 1.87 µM (active) in experiment [8]; 5.9 µM (active) in [9]; 16.6 µM (active) in experiment [15]; 1.66 µM (active) in experiment [11]. Besides, the Potency in experiment [16] is 20.9 µM (active); in [12] it was 7.43 µM (active).
In the case of `CC(=O)Nc1sc2c(c1-c1nc3ccccc3s1)CNC2`, the Potency in [1] was 16.6 µM (active); in experiment [2], 23.5 µM (active); in experiment [3], 11.8 µM (active); in [5] it was 26.4 µM (active); in experiment [6], 18.7 µM (active); in experiment [7] it was 3.72 µM (active). The Potency in [8] is 16.6 µM (active); in experiment [11], 11.8 µM (active); in [16], 20.9 µM (active); in [12], 16.6 µM (active). For the same compound, the Potency result in [13], in experiment [4] and in [15] was “inactive” throughout.
Regarding `COCCn1c2c([n+](Cc3cnccn3)c1C)C(=O)c1ccccc1C2=O`, the Potency was 0.0166 µM (active) in experiment [1]; 0.0074 µM (active) in [2]; 0.0118 µM (active) in [3]; 0.0296 µM (active) in experiment [5]; 0.0264 µM (active) in [6]; 0.0023 µM (active) in experiment [8]. The Potency is 0.0526 µM (active) in experiment [9], 0.0418 µM (active) in [11] and 0.0235 µM (active) in [12].
Take `CC(=O)OCC(=O)[C@@]1(O)[C@H](C)C[C@H]2[C@@H]3C=C(C)C4=Cc5c(cnn5-c5ccccc5)C[C@]4(C)[C@@H]3[C@@H](O)C[C@@]21C`: the Potency in experiment [1] was 5.9 µM (active); in experiment [2], 20.9 µM (active); in experiment [3], 4.69 µM (active); in experiment [13], 8.33 µM (active); in [5] it was 16.6 µM (active); in experiment [6] it was 9.35 µM (active). For the same compound, the Potency in experiment [17] is 9.35 µM (active); in [7], 5.26 µM (active); in experiment [8], 9.35 µM (active); in [9], 10.5 µM (active); in [11] it was 16.6 µM (active); in experiment [16], 8.33 µM (active).
For `O=C(O)Cn1nnc(-c2cc(N3CCC(Oc4cc(F)ccc4Br)CC3)no2)n1`, the Potency entry in experiment [1], in [2], in [3], in experiment [13], in experiment [4] and in experiment [7] was “inactive” each time. For the same compound, the Potency entry in [9], in experiment [11] and in [16] was “inactive” each time. Also, the Potency in experiment [6] was 16.6 µM (active).
As for `CC(O)C1C(=O)N2C(C(=O)O)=C(SC3CNC(C(=O)N(C)C)C3)C(C)C12` (stereo not drawn), the Potency entry in experiment [1], in [2], in experiment [18], in experiment [13], in [4] and in experiment [5] was “inactive” throughout. The Potency result in [6], in experiment [7], in experiment [9], in experiment [15] and in experiment [11] was “inactive” throughout.
Regarding `CC1(C)O[C@@H]2C[C@@H]3[C@H]4C[C@@H](F)C5=CC(=O)C=C[C@]5(C)[C@@]4(F)[C@@H](O)C[C@]3(C)[C@]2(C(=O)CO)O1`, the Potency entry in [1], in [2], in experiment [14], in [5], in experiment [6] and in [7] was “inactive” each time. The Potency entry in [8], in experiment [9] and in experiment [11] was “inactive” each time. In experiment [3], the Potency is 0.0074 µM (active).
As to `c1cc(-c2cnn3cc(-c4ccc(OCCN5CCCCC5)cc4)cnc23)ccn1`, the Potency in experiment [1] is 2.09 µM (active); in experiment [2], 16.6 µM (active); in experiment [3] it was 16.6 µM (active); in [5], 1.48 µM (active); in [6] it was 3.72 µM (active); in [7], 1.87 µM (active). Besides, the Potency in experiment [8] is 8.33 µM (active); in experiment [9], 2.96 µM (active); in experiment [10] it was 2.96 µM (active); in experiment [11], 16.6 µM (active); in experiment [12], 2.35 µM (active). Also, the Potency result in experiment [13], in [4], in experiment [15] and in [16] was “inactive” in each case.
`Cc1cc(CN2CCN(c3c(Br)cnc4nc(-c5ccc(N6CCN(C)CC6)cc5)[nH]c34)CC2)no1`: the Potency in experiment [1] was 2.64 µM (active); in [2], 6.62 µM (active); in experiment [3], 14.8 µM (active); in experiment [5], 5.26 µM (active); in experiment [6] it was 7.43 µM (active); in experiment [7] it was 2.64 µM (active). For the same compound, the Potency in experiment [8] was 10.5 µM (active); in [9], 10.5 µM (active); in [10] it was 3.32 µM (active); in [11], 18.7 µM (active); in experiment [12], 2.35 µM (active). In addition, the Potency result in experiment [4], in [14] and in experiment [15] was “inactive” throughout.
Consider `COc1cc2c(NC3CCN(C(C)C)CC3)nc(C3CCCCC3)nc2cc1OCCCN1CCCC1`, for which the Potency is 4.69 µM (active) in experiment [1]; 10.5 µM (active) in experiment [2]; 7.43 µM (active) in experiment [3]; 8.33 µM (active) in experiment [13]; 23.5 µM (active) in [4]; 4.69 µM (active) in [5]. Besides, the Potency is 8.33 µM (active) in experiment [6]; 23.5 µM (active) in experiment [17]; 13.2 µM (active) in [8]; 9.35 µM (active) in experiment [9]; 7.43 µM (active) in [10]; 7.43 µM (active) in experiment [15]. Moreover, the Potency in [11] was 7.43 µM (active); in [16] it was 6.62 µM (active); in experiment [12], 2.35 µM (active).
In the case of `CCC[C@H](NC(=O)C(C#N)=Cc1cccc(Br)n1)c1ccccc1`, the Potency was 1.32 µM (active) in [1]; 2.96 µM (active) in experiment [2]; 4.18 µM (active) in experiment [3]; 6.62 µM (active) in [13]; 5.9 µM (active) in experiment [14]; 1.32 µM (active) in [5]. The Potency in experiment [6] is 1.48 µM (active); in [7] it was 1.32 µM (active); in [8], 2.09 µM (active); in experiment [9], 2.35 µM (active); in experiment [10], 1.48 µM (active); in experiment [15], 7.43 µM (active). The Potency in [11] was 2.96 µM (active).
